uPA surface inh: cell surface uPA generation inhibition. cell surface uPA generation assay, qHTS. 330,000 tested, 0.31% active. Potency, µM (top dose mostly 38.3 µM), hits mostly inhibitors. AID 540303; active = well fitted inhibition curve with a large enough effect; inconclusive = small, poorly fitted or top-dose-only effect; inactive = no such curve, though single readings can be large or run the other way; tested in mouse RAW 264.7 cells; note: nearly all actives have a fitted effect of over 55% in size
TDP-43 yeast inh: TDP-43 toxicity inhibition in yeast; Potency, µM (highest dose often 46.1 µM), usual class: activators; 410,000 tested, 1.8% active; AID 652104; TDP-43 expressing yeast growth rescue, BacTiter-Glo, 24 h; note: nearly all actives have a fitted effect of over 50% in size
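In this qHTS, compounds that restore growth of yeast expressing TDP-43 appear as activators. Cells (OD600=0.02, galactose medium, raffinose-pregrown) are incubated with compound 24 hr at 30 deg C and growth is quantified by BacTiter-Glo.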
FUS suppressor: suppressors of FUS proteinopathy in yeast; AID 1347120; S. cerevisiae FUS-expressing, growth rescue, OD600, 24 h; Potency, µM (doses to about 76.6 µM), most hits filed as activators; 390,000 tested, 0.24% active; note: nearly all actives have a fitted effect of over 55% in size
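Toxicity suppression screen in FUS-yeast. Cells induced with 2% galactose, starting OD 0.005, treated 24hr at 30C with compounds at multiple final concentrations; growth by OD600.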
Abeta rescue: compounds reversing amyloid beta toxicity in yeast; AID 1347071; yeast expressing A-beta42, growth rescue, OD600, 48 h; response scale: 0% DMSO, 100% iron-clioquinol control; 410,000 tested, 0.063% active; Potency, µM (titrated, usually from 46.1 µM), actives largely listed as activators; note: nearly all actives have a fitted effect of over 55% in size
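Yeast growth medium received pinned compounds, then yeast cells expressing toxic A-beta were added; plates incubated at 30 C for 48 hr. Growth read as absorbance at 600 nm, normalized to DMSO and equimolar FeCl3 plus clioquinol controls.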
BCR signal inh: chronic active BCR signaling inhibition. ABC-DLBCL IkBa-CBG/CBR reporter, luminescence ratio, 4 h. Potency, µM (highest dose often 46.1 µM), actives largely listed as inhibitors. 340,000 tested, 0.05% active. AID 493014; active = well fitted inhibition curve with a large enough effect in the signal ratio, with a control signal flat, not every such curve was filed as active; inconclusive = small, poorly fitted or top-dose-only effect, or effect the other way, or a change in a side signal; the % refers to the signal ratio
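Compounds up to 46 uM were incubated four hours with TMD8 cells whose green CBG68 luciferase is fused to IkappaBalpha; red CBR luminescence normalised the signal, and concentration-effect curves were fitted to fusion, red and ratio data.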
aSyn rescue: alpha-synuclein toxicity inhibition in yeast; Yeast expressing alpha-synuclein, growth rescue, BacTiter-Glo, 24 h; Potency, µM (series often up to 46.1 µM), most hits filed as activators; 370,000 tested, 0.14% active; note: nearly all actives have a fitted effect of over 65% in size
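Rescue of yeast growth: cells expressing toxic alpha-synuclein, induced in galactose at OD600 0.02, incubated with compound 24 h at 30 C. ATP luminescence quantified growth; inhibitors of toxicity appear as activators.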
Of the large screens only hits and unclear results are named; the others gave an inactive call. Compounds with a hit are over-represented: about 2.3% of the library has one in this group of screens. Unless noted, calls come from the whole dose curve; as a rule, active = well fitted curve in the direction sought with a large enough effect; inconclusive = small, poorly fitted or top-dose-only effect, or another doubt; inactive = no such curve, though single readings can be large; an effect the other way counts as inactive or inconclusive.

COc1ccc(-n2c(SCC(=O)N3CCCC3)nc3ccccc3c2=O)cc1	none (no result: uPA surface inh, TDP-43 yeast inh, FUS suppressor, Abeta rescue, aSyn rescue)
O=C(COc1ccccc1)Nc1nnc(-c2ccccc2Cl)o1	none (no result: BCR signal inh)
C=CCc1ccccc1OCC(=O)N/N=C/c1ccc(OC(C)=O)cc1OC(C)=O	BCR signal inh inconclusive, aSyn rescue 13µM
Cc1nc(CS(=O)(=O)c2ccccc2)cc(Sc2ccc(Cl)cc2)n1	TDP-43 yeast inh inconclusive
COc1cc2c(cc1OC)C(c1ccco1)CC(=O)N2 (stereo unspecified)	none
Cc1cc(C)cc(NC(=O)CCS(=O)(=O)c2ccc3nc(C)sc3c2)c1	none (no result: uPA surface inh, BCR signal inh, aSyn rescue)
Cc1ccc(Cn2c(C)c(CNCc3ccc(OC(C)C)cc3)c(C(=O)O)c2C)cc1	none (no result: uPA surface inh, BCR signal inh, aSyn rescue)
CCOc1ccc(C(=O)Nc2cc(-c3nc4ccccc4[nH]3)ccc2C)cc1[N+](=O)[O-]	FUS suppressor inconclusive, BCR signal inh inconclusive
COc1ccccc1N1CCN(C(=O)c2ccc(Br)s2)CC1	BCR signal inh inconclusive
Cc1cccc(Cl)c1NC(=O)N1CCCN(c2nc3ccc(Cl)cc3s2)CC1	TDP-43 yeast inh 20µM, Abeta rescue inconclusive, BCR signal inh inconclusive
Cc1cc(OCc2cc(C(=O)N(C)CCc3cnn(C)c3)no2)cc(C)c1Cl	none
Cc1ccc(C)c(NS(=O)(=O)c2ccc3[nH]c(=O)oc3c2)c1	none
COc1ccc(C=O)cc1C1=CC(=O)C[C@H](c2ccc(Cl)cc2)C1	uPA surface inh inconclusive, TDP-43 yeast inh 20µM, FUS suppressor inconclusive
CCCCCCCCCCOC(=O)Cn1c(COc2ccccc2C)[n+](C)c2ccccc21	FUS suppressor 39.8µM (no result: TDP-43 yeast inh)
CC1(N2CCOCC2)C(=O)c2ccccc2C1=O	none
COc1ccc(C(C(=O)NC2CCCC2)n2c(Cc3cc(F)cc(F)c3)nc3ccccc32)cc1 (stereo unspecified)	TDP-43 yeast inh inconclusive (no result: uPA surface inh, BCR signal inh)
O=C(O)CN1C(=O)/C(=C\c2cccc(OCc3ccccc3F)c2)SC1=S	Abeta rescue 8.9µM
CC(=O)c1cn(CCOc2ccccc2C)c2ccccc12	uPA surface inh 5.62µM, TDP-43 yeast inh inconclusive, BCR signal inh inconclusive
COc1ccc(-n2c(SCC(=O)N3CCCCC3)nc(O)cc2=O)cc1	FUS suppressor 31.6µM (no result: uPA surface inh)
COc1ccc(S(=O)(=O)N2CCOC23CCN(C(=O)c2ccc(Cl)cc2Cl)CC3)cc1	TDP-43 yeast inh inconclusive
COc1ccccc1NC(=O)c1ccc(-c2ccccc2[N+](=O)[O-])o1	TDP-43 yeast inh 32µM, BCR signal inh inconclusive
CC(NS(=O)(=O)OCC(Cl)(Cl)Cl)c1ccc(C(C)(C)C)cc1 (stereo unspecified)	uPA surface inh inconclusive
COc1ccc(Cl)cc1NC(=O)CN(C)C(=O)c1cc2c(F)cccc2s1	uPA surface inh 6.31µM, TDP-43 yeast inh inconclusive, FUS suppressor inconclusive
COc1ccc(-c2csc(NC(=O)Cc3ccccc3F)n2)c(OC)c1	TDP-43 yeast inh 13µM
CC(=O)c1cccc(NC(=O)C2Cc3c(-c4ccc(Cl)cc4)ccnc3O2)c1 (stereo unspecified)	TDP-43 yeast inh inconclusive, FUS suppressor 39.8µM, aSyn rescue inconclusive (no result: uPA surface inh, BCR signal inh)
COC(=O)CCCn1c(C)cc(C(=O)CCl)c1C	TDP-43 yeast inh 20µM, BCR signal inh inconclusive
O=C(CCC1N=C2c3ccccc3N=C(SCc3ccc(Cl)cc3)N2C1=O)NCCc1ccccc1 (stereo unspecified)	FUS suppressor 31.6µM (no result: uPA surface inh, BCR signal inh, aSyn rescue)
Cc1cc(C)cc(NC(=O)COC(=O)c2ccc3c(c2)OCCO3)c1	none
CC1CCCN(S(=O)(=O)c2ccc(S(=O)(=O)NC(C)c3cccs3)cc2)C1 (stereo unspecified)	FUS suppressor 31.6µM
Oc1c(C(c2ccccc2Cl)N2CCCC2)ccc2cccnc12 (stereo unspecified)	uPA surface inh 7.9µM, BCR signal inh inconclusive
COc1cc(NC(=O)c2cc(-c3ccccc3Cl)on2)cc(OC)c1OC	TDP-43 yeast inh 15.8µM, BCR signal inh inconclusive
O=C(/C=C/c1ccco1)N1CCCC(c2ccccc2)C1 (stereo unspecified)	BCR signal inh inconclusive
CCn1c(SCC(=O)Nc2cccc(NC(C)=O)c2)nc2c([nH]c3ccccc32)c1=O	none (no result: FUS suppressor)
COC(=O)CN1C(=O)COc2ccc(S(=O)(=O)NCc3ccc(F)cc3)cc21	none
CC(=O)N1CCc2c(sc3c2c(=O)n(Cc2ccccc2)c(=O)n3Cc2cc(C)ccc2C)C1	none (no result: uPA surface inh, BCR signal inh, aSyn rescue)
CCOC(=O)/C(=C\c1ccc(Cl)cc1)c1nc2sc(C)c(C)c2c(=O)[nH]1	TDP-43 yeast inh 18µM
COc1ccc2ccccc2c1/C=N/NC(=S)NCCN1CCOCC1	BCR signal inh 20µM
COCC(C)n1c(C)cc(C(=O)CN2C(=O)NC(Cc3c[nH]c4ccccc34)C2=O)c1C (stereo unspecified)	BCR signal inh inconclusive
CCCCn1c(NC(=O)c2ccccc2)nc2ccccc21	TDP-43 yeast inh inconclusive, aSyn rescue 25µM
CN1CCC(OC(c2ccccc2)c2ccc(Cl)cc2)C1 (stereo unspecified)	none (no result: BCR signal inh)
CC(=O)N1N=C(c2ccco2)CC1c1ccc(C)cc1 (stereo unspecified)	none
CC(/C=N/n1c(-c2ccco2)n[nH]c1=S)=C\c1ccccc1	TDP-43 yeast inh 18µM
CCC(=C(c1ccc(OC)cc1)c1ccc(OC)cc1)c1cn(CC(O)CN(CCO)CCO)c2ccccc12 (stereo unspecified)	FUS suppressor 28.2µM, BCR signal inh inconclusive
CCn1c(SCc2ccc(C)cc2)nnc1-c1cnccn1	TDP-43 yeast inh 11.2µM
Cc1cc(NCCCCCCCNc2cc(C)nc3cc([N+](=O)[O-])ccc23)c2ccc([N+](=O)[O-])cc2n1	TDP-43 yeast inh 14.1µM (no result: FUS suppressor, BCR signal inh)
Cc1cc(Cl)n2nc(C)c(-c3ccc(Cl)cc3)c2n1	TDP-43 yeast inh inconclusive, BCR signal inh inconclusive
Cn1cnc2c1c(=O)n(Cc1ccccc1)c(=O)n2C	BCR signal inh inconclusive
Brc1ccc(CSc2nnc(-c3cnccn3)n2Cc2ccco2)cc1	TDP-43 yeast inh 35.5µM, BCR signal inh inconclusive (no result: FUS suppressor)
CC(C)C1Nc2ccc(C(=O)O)cc2C2C=CCC21 (stereo unspecified)	TDP-43 yeast inh 18µM, BCR signal inh inconclusive
COc1ccc(OCCCn2c(=O)oc3ccc(C)cc32)cc1	TDP-43 yeast inh inconclusive (no result: uPA surface inh, BCR signal inh, aSyn rescue)
Cc1ccc(/C=N/n2cc(-c3ccccc3)[nH]c2=S)s1	Abeta rescue 4.47µM, BCR signal inh inconclusive
O=C(CCOc1ccccc1)Nc1nnc(-c2ccc3c(c2)OCCO3)o1	BCR signal inh inconclusive
